Common to all, as to assay: NCI-60 one-dose screen, 48 h (100 = growth as untreated, 0 = no growth, -100 = all killed)
In one test the test system is SR leukemia. As to conditions: 10 µM unless noted.
The subject of the next test is RPMI-8226 leukemia. As to conditions: 10 µM unless noted.
For a further test, the system named is OVCAR-8 ovarian. Conditions: 10 µM unless noted.
The test system of a further test is OVCAR-5 ovarian. As to conditions: 10 µM unless noted.
The next test deals with OVCAR-4 ovarian. As to conditions: 10 µM.
The test system of the next test is SK-OV-3 ovarian. As to conditions: 10 µM unless noted.
The subject of another test is IGROV1 ovarian. As to conditions: 10 µM unless noted.
For another test, the system named is OVCAR-3 ovarian. Conditions: 10 µM unless noted.
The test system of another test is HS 578T breast. Conditions: 10 µM unless noted.
The subject of another test is NCI/ADR-RES ovarian. Conditions: 10 µM unless noted.
The test system of the next test is T-47D breast. As to conditions: 10 µM unless noted.
For the next test, the system named is MDA-MB-435 melanoma. As to conditions: 10 µM unless noted.
The subject of the next test is SW-620 colon. Conditions: 10 µM unless noted.
The next test concerns MCF7 breast. Conditions: 10 µM unless noted.
The subject of a further test is HCT-116 colon. As to conditions: 10 µM unless noted.
A further test has as its system HCC-2998 colon. Conditions: 10 µM unless noted.
Another test relates to KM12 colon. As to conditions: 10 µM unless noted.
A further test relates to BT-549 breast. As to conditions: 10 µM unless noted.

From PubChem BioAssay (NCI) come the findings set out here.

Compounds without any hit were thinned out: in the full panel of roughly 83,000, 20% have a hit.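 Cells were grown in 96-well plates and exposed to the test compound at a single concentration for 48 hours; results are reported as percent growth, with values below 10 considered active.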 A number with no mark means an inactive call. The source made the active and inactive calls.

Regarding `Cc1ccc(S(=O)(=O)Oc2ccc(Br)cc2Br)cc1`, the growth in the test with SR leukemia was 22%; in the test with RPMI-8226 leukemia, 73.3%; in the test with OVCAR-8 ovarian, 95.1%; in the test on OVCAR-5 ovarian it was 89.5%; with OVCAR-4 ovarian, 72.4%; with SK-OV-3 ovarian, 79.4%. The growth is 73.3% in the test on IGROV1 ovarian; 86.9% in the test with OVCAR-3 ovarian; 87.7% in the test with HS 578T breast; 62.3% in the test with NCI/ADR-RES ovarian; 70.7% in the test on T-47D breast; -46% (active) with MDA-MB-435 melanoma. Besides, the growth in the test on SW-620 colon was 58.6%; in the test on MCF7 breast, 75.7%; with HCT-116 colon, 49.3%; with HCC-2998 colon, 78.3%; in the test on KM12 colon, 45.9%.
Regarding `Cn1cc(-c2noc(-c3cn(C)c4ncc(F)cc34)n2)c2ccccc21`, the growth is 69.1% in the test on SR leukemia; 78.2% in the test on RPMI-8226 leukemia; 40% in the test with OVCAR-8 ovarian; 75.1% in the test on OVCAR-5 ovarian; -29.4% (active) in the test with OVCAR-4 ovarian; 7.74% (active) in the test on SK-OV-3 ovarian. In addition, the growth in the test with IGROV1 ovarian is 45%; with OVCAR-3 ovarian, 32.5%; in the test with HS 578T breast, 30.9%; in the test on NCI/ADR-RES ovarian, 58.2%; in the test on T-47D breast, 42.3%; in the test with MDA-MB-435 melanoma, 72.8%. Further, the growth in the test on SW-620 colon was 56.1%; in the test on MCF7 breast, 34.1%; with HCT-116 colon, 27%; in the test with HCC-2998 colon, 86.6%; in the test on KM12 colon, 62.7%.
With `Cn1cc(-c2noc(-c3cn(C)c4ncc(F)cc34)n2)c2cc(Cl)ccc21`, the growth in the test on SR leukemia was 34.5%; with RPMI-8226 leukemia, 67%; in the test on OVCAR-8 ovarian, 48.7%; in the test on OVCAR-5 ovarian, 61.9%; in the test with OVCAR-4 ovarian, -50.6% (active); with SK-OV-3 ovarian, 87.8%. Besides, the growth in the test on IGROV1 ovarian is 51.7%; in the test on OVCAR-3 ovarian it was 19.7%; in the test on HS 578T breast it was 47%; in the test with NCI/ADR-RES ovarian it was 67.9%; with T-47D breast it was 14%; with MDA-MB-435 melanoma, 68.5%. Besides, the growth is 47.4% in the test on SW-620 colon; 38.5% in the test with MCF7 breast; 44.5% in the test with HCT-116 colon; 97% in the test on HCC-2998 colon; 61.1% in the test with KM12 colon.
As to `COc1ccc(C(C(=O)O)c2ccc(OC)cc2)cc1`, the growth in the test with SR leukemia is 106%; in the test on RPMI-8226 leukemia, 111%; in the test with OVCAR-8 ovarian, 113%; with OVCAR-5 ovarian it was 108%; in the test with OVCAR-4 ovarian, 103%; in the test on SK-OV-3 ovarian it was 116%. For the same compound, the growth was 118% in the test on IGROV1 ovarian; 101% with OVCAR-3 ovarian; 129% with HS 578T breast; 117% in the test on NCI/ADR-RES ovarian; 118% in the test with T-47D breast; 115% in the test with MDA-MB-435 melanoma. For the same compound, the growth in the test with SW-620 colon was 107%; in the test with MCF7 breast it was 101%; in the test with HCT-116 colon, 108%; with HCC-2998 colon, 116%; in the test with KM12 colon it was 111%.
`CCCCC(CCCCCC(CCCC)C1NC(C)Cc2cc(OC)c(OC)cc21)C1NC(C)Cc2cc(OC)c(OC)cc21` (stereo unspecified): the growth in the test with SR leukemia was -79.2% (active); in the test on RPMI-8226 leukemia, -48.3% (active); in the test with OVCAR-8 ovarian it was -74.3% (active); in the test with OVCAR-5 ovarian it was -96.4% (active); in the test on OVCAR-4 ovarian it was -90.1% (active); in the test on SK-OV-3 ovarian it was -87.3% (active). Moreover, the growth is -34.8% (active) in the test with IGROV1 ovarian; -94.2% (active) in the test on OVCAR-3 ovarian; -38.6% (active) with HS 578T breast; -88.3% (active) in the test with NCI/ADR-RES ovarian; -76.8% (active) in the test with T-47D breast; -73.4% (active) in the test on MDA-MB-435 melanoma. The growth in the test on SW-620 colon was -80.8% (active); in the test on MCF7 breast it was -95.1% (active); in the test on HCT-116 colon, -97.5% (active); in the test on HCC-2998 colon it was -97.3% (active); in the test with KM12 colon, -94.7% (active).
`CCn1cc(-c2ccnc(NCCNS(=O)(=O)c3cccc4ccccc34)c2)c(-c2cccc(O)c2)n1`: the growth was 74.9% in the test with SR leukemia; 74% in the test on RPMI-8226 leukemia; 101% with OVCAR-8 ovarian; 123% in the test on OVCAR-5 ovarian; 99.9% in the test on OVCAR-4 ovarian; 106% in the test on SK-OV-3 ovarian. The growth with IGROV1 ovarian was 91.5%; with OVCAR-3 ovarian it was 100%; with HS 578T breast, 95.3%; in the test with NCI/ADR-RES ovarian, 102%; in the test with T-47D breast it was 85.9%; in the test on BT-549 breast, 109%. For the same compound, the growth with MDA-MB-435 melanoma was 96.1%; in the test with SW-620 colon, 118%; in the test on HCT-116 colon it was 87.3%; in the test with HCC-2998 colon it was 122%; in the test on KM12 colon it was 99.1%.
Turning to `C#CCC(C(=O)OCC)C(=O)OCC`, the growth was 99.9% in the test on SR leukemia; 102% in the test with RPMI-8226 leukemia; 105% with OVCAR-8 ovarian; 94.9% in the test with OVCAR-5 ovarian; 128% in the test on OVCAR-4 ovarian; 99.5% in the test on SK-OV-3 ovarian. In addition, the growth is 117% in the test with IGROV1 ovarian; 103% in the test on OVCAR-3 ovarian; 104% in the test with HS 578T breast; 105% in the test with NCI/ADR-RES ovarian; 114% in the test with T-47D breast; 97.8% in the test with MDA-MB-435 melanoma. Besides, the growth with SW-620 colon is 106%; in the test with MCF7 breast, 98%; in the test with HCT-116 colon, 105%; in the test on HCC-2998 colon, 101%; in the test with KM12 colon, 106%.
Take `Cc1ccc(Oc2c(/C=N/NC(=O)Cn3c(=O)sc4ccccc43)c(C)nn2-c2ccccc2)cc1`: the growth with SR leukemia was 41.8%; in the test on RPMI-8226 leukemia it was 32.8%; in the test with OVCAR-8 ovarian it was 54.8%; with OVCAR-5 ovarian, 74.1%; in the test on OVCAR-4 ovarian, 46.2%; in the test on SK-OV-3 ovarian, 66.6%. The growth in the test with IGROV1 ovarian was 44.4%; with OVCAR-3 ovarian, 54.2%; in the test on HS 578T breast, 63.2%; in the test on NCI/ADR-RES ovarian, 50.2%; in the test with T-47D breast, 20.4%; with MDA-MB-435 melanoma, 61.7%. The growth is 68.4% in the test on SW-620 colon, 31.1% in the test with MCF7 breast, 37% in the test on HCT-116 colon and 69.2% with HCC-2998 colon.
`CC(C)C1=NOC(=O)C1=Cc1cn(-c2ccccc2)nc1-c1ccccc1`: the growth in the test on SR leukemia is -26.9% (active); with RPMI-8226 leukemia, -16.2% (active); in the test on OVCAR-8 ovarian, 59.8%; in the test on OVCAR-5 ovarian it was 102%; in the test with OVCAR-4 ovarian it was 95.4%; in the test with SK-OV-3 ovarian, 112%. The growth was 67.5% in the test on IGROV1 ovarian; 88.4% with OVCAR-3 ovarian; 64% in the test with HS 578T breast; 94.6% with NCI/ADR-RES ovarian; 76.2% with T-47D breast; 114% in the test with BT-549 breast. Also, the growth in the test with MDA-MB-435 melanoma is 73.2%; in the test with HCT-116 colon it was 28.9%; with HCC-2998 colon, 91.8%; in the test on KM12 colon, 79.5%.
